Some targets named below: HOXD13 (Homo sapiens, UniProt P35453 263-343, T313A); MSX2 (Homo sapiens, UniProt P35548 130-214, F161Y); HESX1 (Homo sapiens, UniProt Q9UBX0 95-180, F115L).
Holding throughout (assay): PBM; 200 nM protein, PBS
Common to all, as to conditions: dsDNA, one strand shown

Assay [1] concerns the target VAX1 (Homo sapiens, UniProt Q5SQQ9 86-172).
Assay [2] concerns the target VAX1 (Homo sapiens, UniProt Q5SQQ9 86-172, T142I).
For assay [3], the target named is VAX1 (Homo sapiens, UniProt Q5SQQ9 86-172, K157R).
The target in assay [4] is NKX3-2 (Homo sapiens, UniProt P78367 192-278, P234S).
Assay [5] addresses NKX3-2 (Homo sapiens, UniProt P78367 192-278).
For another assay, the target named is T1, NKX2-6 (Homo sapiens, UniProt A6NCS4 118-204, F151L).
T1 sequence: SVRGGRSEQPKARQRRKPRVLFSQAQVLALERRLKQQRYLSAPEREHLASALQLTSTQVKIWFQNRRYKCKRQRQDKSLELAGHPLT

The target in the next assay is T2, PAX4 (Homo sapiens, UniProt O43316 9-242, R227W).
T2 sequence: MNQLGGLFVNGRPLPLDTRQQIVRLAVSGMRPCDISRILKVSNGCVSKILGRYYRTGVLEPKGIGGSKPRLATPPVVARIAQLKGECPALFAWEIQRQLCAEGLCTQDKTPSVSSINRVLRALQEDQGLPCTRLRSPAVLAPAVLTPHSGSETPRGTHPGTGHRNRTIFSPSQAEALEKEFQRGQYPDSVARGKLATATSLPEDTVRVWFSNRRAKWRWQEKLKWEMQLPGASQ

Chain of VAX1 (Homo sapiens, UniProt Q5SQQ9 86-172) (Q5SQQ9 86-172): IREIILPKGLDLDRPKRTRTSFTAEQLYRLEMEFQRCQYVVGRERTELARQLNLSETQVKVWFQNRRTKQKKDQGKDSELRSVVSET
Chain of NKX3-2 (Homo sapiens, UniProt P78367 192-278) (P78367 192-278): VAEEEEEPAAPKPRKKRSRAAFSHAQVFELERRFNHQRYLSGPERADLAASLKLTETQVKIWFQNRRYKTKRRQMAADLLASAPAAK
Chain of VAX1 (Homo sapiens, UniProt Q5SQQ9 86-172, K157R) (Q5SQQ9 86-172 K157R): as the sequence (Q5SQQ9 86-172) above, with K72R counted along it
Chain of VAX1 (Homo sapiens, UniProt Q5SQQ9 86-172, T142I) (Q5SQQ9 86-172 T142I): as the sequence (Q5SQQ9 86-172) above, with T57I counted along it
Chain of NKX3-2 (Homo sapiens, UniProt P78367 192-278, P234S) (P78367 192-278 P234S): as the sequence (P78367 192-278) above, with P43S counted along it
Chain of HESX1 (Q9UBX0 95-180 F115L): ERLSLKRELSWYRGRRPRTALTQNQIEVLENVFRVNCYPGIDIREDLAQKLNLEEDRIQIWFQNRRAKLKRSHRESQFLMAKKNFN
Chain of HOXD13 (P35453 263-343 T313A): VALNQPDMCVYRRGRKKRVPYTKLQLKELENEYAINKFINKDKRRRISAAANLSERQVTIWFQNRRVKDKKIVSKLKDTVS
Chain of MSX2 (P35548 130-214 F161Y): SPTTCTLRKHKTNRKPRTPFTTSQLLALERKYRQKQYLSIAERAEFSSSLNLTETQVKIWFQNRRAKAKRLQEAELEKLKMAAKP

As for AGGTAAAT, the binding signal was 10.4 upbm affinity estimate (log intensity, higher = more binding, comparable within an allelic series) with VAX1 [1]; 10.2 upbm affinity estimate (log intensity, higher = more binding, comparable within an allelic series) with VAX1 [2]; 10.2 upbm affinity estimate (log intensity, higher = more binding, comparable within an allelic series) in the assay with VAX1 [3].
Turning to GATTTAGA, the binding signal with VAX1 [1] was 9.33 upbm affinity estimate (log intensity, higher = more binding, comparable within an allelic series); with VAX1 [2] it was 9.17 upbm affinity estimate (log intensity, higher = more binding, comparable within an allelic series); with VAX1 [3], 9.1 upbm affinity estimate (log intensity, higher = more binding, comparable within an allelic series).
Turning to ACAATAAT, the binding signal was 11.2 upbm affinity estimate (log intensity, higher = more binding, comparable within an allelic series) with VAX1 [1]; 11 upbm affinity estimate (log intensity, higher = more binding, comparable within an allelic series) in the assay with VAX1 [2]; 10.9 upbm affinity estimate (log intensity, higher = more binding, comparable within an allelic series) with VAX1 [3].
Turning to ATTTATAA, the binding signal is 10.7 upbm affinity estimate (log intensity, higher = more binding, comparable within an allelic series) in the assay with VAX1 [1]; 10.5 upbm affinity estimate (log intensity, higher = more binding, comparable within an allelic series) with VAX1 [2]; 10.4 upbm affinity estimate (log intensity, higher = more binding, comparable within an allelic series) with VAX1 [3].
As for AGCCTCCG, the binding signal with VAX1 [1] was 6.91 upbm affinity estimate (log intensity, higher = more binding, comparable within an allelic series); in the assay with VAX1 [2], 7 upbm affinity estimate (log intensity, higher = more binding, comparable within an allelic series); in the assay with VAX1 [3] it was 6.91 upbm affinity estimate (log intensity, higher = more binding, comparable within an allelic series).
Regarding GGTCTCCA, the binding signal was 7.04 upbm affinity estimate (log intensity, higher = more binding, comparable within an allelic series) with VAX1 [1]; 7.37 upbm affinity estimate (log intensity, higher = more binding, comparable within an allelic series) with VAX1 [2]; 7.2 upbm affinity estimate (log intensity, higher = more binding, comparable within an allelic series) with VAX1 [3].
As to GTCCCTAA, the binding signal with VAX1 [1] is 9.58 upbm affinity estimate (log intensity, higher = more binding, comparable within an allelic series); with VAX1 [2], 9.36 upbm affinity estimate (log intensity, higher = more binding, comparable within an allelic series); with VAX1 [3] it was 9.3 upbm affinity estimate (log intensity, higher = more binding, comparable within an allelic series).
Turning to CTCCGTGC, the binding signal was 6.97 upbm affinity estimate (log intensity, higher = more binding, comparable within an allelic series) in the assay with VAX1 [1]; 7.18 upbm affinity estimate (log intensity, higher = more binding, comparable within an allelic series) with VAX1 [2]; 6.81 upbm affinity estimate (log intensity, higher = more binding, comparable within an allelic series) with VAX1 [3].
Take AGCCCGTG: the binding signal in the assay with VAX1 [1] was 7.01 upbm affinity estimate (log intensity, higher = more binding, comparable within an allelic series); with VAX1 [2], 7.09 upbm affinity estimate (log intensity, higher = more binding, comparable within an allelic series); with VAX1 [3], 7.28 upbm affinity estimate (log intensity, higher = more binding, comparable within an allelic series).
In the case of CTGAGCCC, the binding signal with VAX1 [1] was 7.3 upbm affinity estimate (log intensity, higher = more binding, comparable within an allelic series); with VAX1 [2] it was 7.49 upbm affinity estimate (log intensity, higher = more binding, comparable within an allelic series); with VAX1 [3], 7.38 upbm affinity estimate (log intensity, higher = more binding, comparable within an allelic series).
Consider ATGATGAA, for which the binding signal with VAX1 [1] is 9.52 upbm affinity estimate (log intensity, higher = more binding, comparable within an allelic series); in the assay with VAX1 [2], 9.3 upbm affinity estimate (log intensity, higher = more binding, comparable within an allelic series); with VAX1 [3], 9.22 upbm affinity estimate (log intensity, higher = more binding, comparable within an allelic series).
On to CGAAGCAG, for which the binding signal is 6.89 upbm affinity estimate (log intensity, higher = more binding, comparable within an allelic series) with VAX1 [1]; 7.23 upbm affinity estimate (log intensity, higher = more binding, comparable within an allelic series) in the assay with VAX1 [2]; 7.1 upbm affinity estimate (log intensity, higher = more binding, comparable within an allelic series) in the assay with VAX1 [3].
Take CCGGCTTC: the binding signal with VAX1 [1] was 6.96 upbm affinity estimate (log intensity, higher = more binding, comparable within an allelic series); in the assay with VAX1 [2], 7.09 upbm affinity estimate (log intensity, higher = more binding, comparable within an allelic series); in the assay with VAX1 [3], 6.93 upbm affinity estimate (log intensity, higher = more binding, comparable within an allelic series).
In the case of GTTTACAA, the binding signal with HOXD13 is 11.6 upbm affinity estimate (log intensity, higher = more binding, comparable within an allelic series).
On to TTATGGAA, for which the binding signal with VAX1 [1] is 9.61 upbm affinity estimate (log intensity, higher = more binding, comparable within an allelic series); in the assay with VAX1 [2] it was 9.32 upbm affinity estimate (log intensity, higher = more binding, comparable within an allelic series); with VAX1 [3], 9.34 upbm affinity estimate (log intensity, higher = more binding, comparable within an allelic series).
As for GCTCAGCC, the binding signal in the assay with VAX1 [1] is 6.9 upbm affinity estimate (log intensity, higher = more binding, comparable within an allelic series); with VAX1 [2], 6.99 upbm affinity estimate (log intensity, higher = more binding, comparable within an allelic series); with VAX1 [3], 6.88 upbm affinity estimate (log intensity, higher = more binding, comparable within an allelic series).
Take CCGGCAGC: the binding signal in the assay with VAX1 [1] was 7.15 upbm affinity estimate (log intensity, higher = more binding, comparable within an allelic series); in the assay with VAX1 [2] it was 7.15 upbm affinity estimate (log intensity, higher = more binding, comparable within an allelic series); with VAX1 [3], 7.17 upbm affinity estimate (log intensity, higher = more binding, comparable within an allelic series).
In the case of AGATGAGC, the binding signal in the assay with VAX1 [1] is 8.9 upbm affinity estimate (log intensity, higher = more binding, comparable within an allelic series); in the assay with VAX1 [3], 8.88 upbm affinity estimate (log intensity, higher = more binding, comparable within an allelic series).
Regarding GTGATAAC, the binding signal with VAX1 [1] is 9.19 upbm affinity estimate (log intensity, higher = more binding, comparable within an allelic series); with VAX1 [2], 8.78 upbm affinity estimate (log intensity, higher = more binding, comparable within an allelic series); with VAX1 [3], 8.95 upbm affinity estimate (log intensity, higher = more binding, comparable within an allelic series).
AATTACAA: the binding signal with MSX2 is 12.9 upbm affinity estimate (log intensity, higher = more binding, comparable within an allelic series).
As for CTTATTAA, in the assay with HESX1, the binding signal was 7.74 upbm affinity estimate (log intensity, higher = more binding, comparable within an allelic series).
For GCCGGCGC, the binding signal with NKX3-2 [4] was 10.3 upbm affinity estimate (log intensity, higher = more binding, comparable within an allelic series); with NKX3-2 [5], 10.3 upbm affinity estimate (log intensity, higher = more binding, comparable within an allelic series).
Regarding CGAAGTGC, the binding signal with NKX3-2 [4] is 12.5 upbm affinity estimate (log intensity, higher = more binding, comparable within an allelic series).
Take CGGGTCGA: the binding signal with NKX3-2 [4] was 10.6 upbm affinity estimate (log intensity, higher = more binding, comparable within an allelic series); with NKX3-2 [5] it was 10.6 upbm affinity estimate (log intensity, higher = more binding, comparable within an allelic series).
Take AAATTATT: the binding signal in the assay with HESX1 is 7.73 upbm affinity estimate (log intensity, higher = more binding, comparable within an allelic series).
On to ACCTCTTG, for which the binding signal with NKX3-2 [4] was 11.6 upbm affinity estimate (log intensity, higher = more binding, comparable within an allelic series); in the assay with NKX3-2 [5], 11.7 upbm affinity estimate (log intensity, higher = more binding, comparable within an allelic series).
With ATCCGAGC, the binding signal with NKX3-2 [4] was 10.6 upbm affinity estimate (log intensity, higher = more binding, comparable within an allelic series); with NKX3-2 [5], 10.6 upbm affinity estimate (log intensity, higher = more binding, comparable within an allelic series).
Consider GAGTAGAC, for which the binding signal was 11.6 upbm affinity estimate (log intensity, higher = more binding, comparable within an allelic series) with NKX3-2 [4] and 11.6 upbm affinity estimate (log intensity, higher = more binding, comparable within an allelic series) with NKX3-2 [5].
AAACACTT: the binding signal in the assay with NKX2-6 is 10.9 upbm affinity estimate (log intensity, higher = more binding, comparable within an allelic series).
CATATTAG: in the assay with PAX4, the binding signal is 10.9 upbm affinity estimate (log intensity, higher = more binding, comparable within an allelic series).
Take ACCAACGC: the binding signal was 10.7 upbm affinity estimate (log intensity, higher = more binding, comparable within an allelic series) in the assay with NKX3-2 [4] and 10.7 upbm affinity estimate (log intensity, higher = more binding, comparable within an allelic series) with NKX3-2 [5].
As for ACACTTAC, the binding signal with NKX2-6 was 10.6 upbm affinity estimate (log intensity, higher = more binding, comparable within an allelic series); with NKX3-2 [4] it was 12.5 upbm affinity estimate (log intensity, higher = more binding, comparable within an allelic series).
In the case of AAGTGTTC, the binding signal in the assay with NKX2-6 is 10.8 upbm affinity estimate (log intensity, higher = more binding, comparable within an allelic series).
With CGCCAGCC, the binding signal was 10.7 upbm affinity estimate (log intensity, higher = more binding, comparable within an allelic series) in the assay with NKX3-2 [4] and 10.6 upbm affinity estimate (log intensity, higher = more binding, comparable within an allelic series) with NKX3-2 [5].
Consider ACGGCAGC, for which the binding signal is 10.6 upbm affinity estimate (log intensity, higher = more binding, comparable within an allelic series) in the assay with NKX3-2 [4] and 10.5 upbm affinity estimate (log intensity, higher = more binding, comparable within an allelic series) with NKX3-2 [5].
On to CGGGTTAG, for which the binding signal with NKX3-2 [4] is 10.5 upbm affinity estimate (log intensity, higher = more binding, comparable within an allelic series); with NKX3-2 [5], 10.5 upbm affinity estimate (log intensity, higher = more binding, comparable within an allelic series).

For the origin of these results see article PMC11006913.
